The text below walks through data of the supplement of paper PMC7057948, “A genome-wide approach for identification and characterisation of metabolite-inducible systems” (Nature Communications, 2020).

The test system of one test is BenM/P_H16_RS09790 benzoate biosensor (pEH148). Kind of test: relative induction of RFP reporter vs primary effector; higher = stronger activation. The note with it: inducer concentration 5 mM; 6 h; Cupriavidus necator H16; minimal medium + 0.4% gluconate. The protocol: (§1)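 Orthogonality screen of 21 primary inducers against 21 transcription factor/inducible promoter–mRFP biosensors in C. necator H16 in minimal medium, robotic 96-well format, 5 mM inducer, 30 °C. OD-normalised RFP fluorescence was read 6 h later and expressed as relative induction (%) = 100 × (FL compound − FL uninduced)/(FL primary inducer − FL uninduced); mean of n=4. Cognate pairs (100% by definition) omitted.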
For `NCCC(=O)O` [β-alanine], the “relative induction of RFP reporter” value was -0.0408%.
On the same count and under the same terms, in the case of `O=C(O)C(=O)c1ccccc1` [phenylglyoxylate] it was 16.8%; in that of `O=C(O)CS(=O)(=O)O` [sulfonatoacetate], -0.0067%.
With `CC(=O)C(C)O` (configuration not stated) [acetoin], the “relative induction of RFP reporter” value was -0.0473%.
With `N[C@@H](Cc1ccc(O)cc1)C(=O)O` [L-tyrosine], the “relative induction of RFP reporter” value is -0.0654%.
The same measure, in the same setting: the same measure for `O=c1[nH]c(=O)c2nc[nH]c2[nH]1` [xanthine]: -0.0092%; for `OC1OC[C@H](O)[C@H](O)[C@H]1O` (mixture of isomers) [L-arabinose]: -0.0174%.
Turning to `O=C(O)C(O)C(O)C(=O)O` (configuration not stated) [tartrate], the “relative induction of RFP reporter” value was 0.00705%.
`O=C(O)c1ccccc1O` [salicylate]: the “relative induction of RFP reporter” value was determined as 1.72%.
`C=C(CC(=O)O)C(=O)O` [itaconate]: the “relative induction of RFP reporter” value is -0.0396%.
Still for that read-out and setting: in the case of `O=C(O)c1ccc(O)c(O)c1` [3,4-dihydroxybenzoate] it was -0.0316%; in that of `O=CO` [formate], 0.0137%.
The same measure, in the same setting: the same measure for `N[C@@H](Cc1ccccc1)C(=O)O` [L-phenylalanine]: -0.0737%; for `O=C(O)CCO` [3-hydroxypropanoate]: -0.029%.
The same measure, in the same setting: the same measure for `Nc1ccccc1C(=O)C[C@H](N)C(=O)O` [L-kynurenine]: -0.0309%; for `C=CC(=O)O` [acrylate]: 0.00199%.

A further test relates to FdsR/P_H16_RS03165 formate biosensor (pEH134). Described as above. As to conditions: inducer concentration 5 mM; 6 h; Cupriavidus necator H16; minimal medium + 0.4% gluconate. How it is done: as §1
For `NCCC(=O)O` [β-alanine], the “relative induction of RFP reporter” value was -3.65%.
On the same count and under the same terms, the same measure for `O=C(O)CS(=O)(=O)O` [sulfonatoacetate]: -4.35%; for `CC(=O)C(C)O` (configuration not stated) [acetoin]: -6.92%; for `N[C@@H](Cc1ccc(O)cc1)C(=O)O` [L-tyrosine]: -2.95%.
With `O=c1[nH]c(=O)c2nc[nH]c2[nH]1` [xanthine], the “relative induction of RFP reporter” value is -4.71%.
For the molecule `OC1OC[C@H](O)[C@H](O)[C@H]1O` (mixture of isomers) [L-arabinose], the “relative induction of RFP reporter” value was -1.73%.
`O=C(O)C(O)C(O)C(=O)O` (configuration not stated) [tartrate]: the “relative induction of RFP reporter” value was -1.89%.
Same read-out and setting: in the case of `O=C(O)c1ccccc1` [benzoate] it was -1.25%; in that of `O=C(O)c1ccccc1O` [salicylate], -11.3%; in that of `C=C(CC(=O)O)C(=O)O` [itaconate], -5.89%.
Same read-out and setting: the same measure for `O=C(O)C1CCCCC1` [cyclohexane-1-carboxylate]: -8.69%.
As to `O=C(O)c1ccc(O)c(O)c1` [3,4-dihydroxybenzoate], the “relative induction of RFP reporter” value amounted to 8.18%.
Same read-out and setting: the same measure for `N[C@@H](Cc1ccccc1)C(=O)O` [L-phenylalanine]: -4.81%.
Turning to `O=C(O)CCO` [3-hydroxypropanoate], the “relative induction of RFP reporter” value is -8.81%.
The same measure, in the same setting: in the case of `Nc1ccccc1C(=O)C[C@H](N)C(=O)O` [L-kynurenine] it was -4.32%; in that of `C=CC(=O)O` [acrylate], -7.94%.

A further test relates to GabR/P_H16_RS23655 GABA biosensor (pEH256). Described as above. The note with it: inducer concentration 5 mM; 6 h; Cupriavidus necator H16; minimal medium + 0.4% gluconate. How it is done:
as §1
Consider `NCCC(=O)O` [β-alanine], for which the “relative induction of RFP reporter” value is -1.1%.
On to `O=C(O)C(=O)c1ccccc1` [phenylglyoxylate], for which the “relative induction of RFP reporter” value was -2.13%.
For `O=C(O)CS(=O)(=O)O` [sulfonatoacetate], the “relative induction of RFP reporter” value is -1.11%.
Still for that read-out and setting: in the case of `CC(=O)C(C)O` (configuration not stated) [acetoin] it was -1.36%.
Same read-out and setting: the same measure for `N[C@@H](Cc1ccc(O)cc1)C(=O)O` [L-tyrosine]: -2.3%; for `O=c1[nH]c(=O)c2nc[nH]c2[nH]1` [xanthine]: -1.02%.
Still for that read-out and setting: in the case of `OC1OC[C@H](O)[C@H](O)[C@H]1O` (mixture of isomers) [L-arabinose] it was -0.944%; in that of `O=C(O)C(O)C(O)C(=O)O` (configuration not stated) [tartrate], 0.312%.
On to `O=C(O)c1ccccc1` [benzoate], for which the “relative induction of RFP reporter” value was -2.52%.
For the molecule `O=C(O)c1ccccc1O` [salicylate], the “relative induction of RFP reporter” value worked out at 1.28%.
The same measure, in the same setting: in the case of `C=C(CC(=O)O)C(=O)O` [itaconate] it was -1.61%.
Turning to `O=C(O)C1CCCCC1` [cyclohexane-1-carboxylate], the “relative induction of RFP reporter” value was -0.578%.
The same measure, in the same setting: in the case of `O=C(O)c1ccc(O)c(O)c1` [3,4-dihydroxybenzoate] it was -1.96%; in that of `O=CO` [formate], -0.53%; in that of `N[C@@H](Cc1ccccc1)C(=O)O` [L-phenylalanine], -2.3%.
Same read-out and setting: in the case of `O=C(O)CCO` [3-hydroxypropanoate] it was -1.71%.
Regarding `Nc1ccccc1C(=O)C[C@H](N)C(=O)O` [L-kynurenine], the “relative induction of RFP reporter” value was -1.24%.
On the same count and under the same terms, the same measure for `C=CC(=O)O` [acrylate]: 0.12%.

The next test concerns HpdA/P_H16_RS24175 L-tyrosine biosensor (pEH158). The test is described as above. The note with it: inducer concentration 5 mM; 6 h; Cupriavidus necator H16; minimal medium + 0.4% gluconate. How it is done:
as §1
In the case of `NCCC(=O)O` [β-alanine], the “relative induction of RFP reporter” value was -0.165%.
Regarding `O=C(O)C(=O)c1ccccc1` [phenylglyoxylate], the “relative induction of RFP reporter” value was -0.159%.
The same measure, in the same setting: the same measure for `O=C(O)CS(=O)(=O)O` [sulfonatoacetate]: -0.143%.
The same measure, in the same setting: in the case of `CC(=O)C(C)O` (configuration not stated) [acetoin] it was -0.195%.
Still for that read-out and setting: in the case of `O=c1[nH]c(=O)c2nc[nH]c2[nH]1` [xanthine] it was -0.0594%.
For `OC1OC[C@H](O)[C@H](O)[C@H]1O` (mixture of isomers) [L-arabinose], the “relative induction of RFP reporter” value is 0.0304%.
The same measure, in the same setting: in the case of `O=C(O)C(O)C(O)C(=O)O` (configuration not stated) [tartrate] it was -0.0207%; in that of `O=C(O)c1ccccc1` [benzoate], -0.127%.
As to `O=C(O)c1ccccc1O` [salicylate], the “relative induction of RFP reporter” value was -0.0712%.
Same read-out and setting: the same measure for `C=C(CC(=O)O)C(=O)O` [itaconate]: -0.159%; for `O=C(O)C1CCCCC1` [cyclohexane-1-carboxylate]: -0.0345%.
`O=C(O)c1ccc(O)c(O)c1` [3,4-dihydroxybenzoate]: the “relative induction of RFP reporter” value was -0.149%.
Regarding `O=CO` [formate], the “relative induction of RFP reporter” value is -0.107%.
`N[C@@H](Cc1ccccc1)C(=O)O` [L-phenylalanine]: the “relative induction of RFP reporter” value came to 57.7%.
Still for that read-out and setting: the same measure for `O=C(O)CCO` [3-hydroxypropanoate]: -0.172%; for `Nc1ccccc1C(=O)C[C@H](N)C(=O)O` [L-kynurenine]: 0.183%; for `C=CC(=O)O` [acrylate]: -0.146%.
